Assay results reported in PubChem BioAssay (NCI).
About 83,000 compounds went through this panel and 20% of them were active in at least one assay; those are over-represented in the sample as a whole.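 How to read the values: 0–100, growth inhibition (40 = 60% inhibited); 0, no net growth; -100 to 0, cell death (-40 = 40% of starting cells died; -100 = all dead).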 A number with no mark means an inactive call. Activity calls are given as the source filed them. How the source made its calls: active means growth percent below 10; inactive means the rest.

Experiments:
Assay in all cases: NCI-60 one-dose screen, 48 h (100 = growth as untreated, 0 = no growth, -100 = all killed)
Conditions in all cases: 10 µM unless noted
NCI-H23 lung = system: NCI-H23 lung
NCI-H226 lung = system: NCI-H226 lung
NCI-H322M lung = system: NCI-H322M lung
HOP-62 NSCLC = system: HOP-62 NSCLC
NCI-H460 lung = system: NCI-H460 lung
HOP-92 NSCLC = system: HOP-92 NSCLC
NCI-H522 lung = system: NCI-H522 lung
A549/ATCC NSCLC = system: A549/ATCC NSCLC
786-0 renal = system: 786-0 renal
COLO 205 colon = system: COLO 205 colon

SMILES | growth (NCI-H23 lung) | growth (NCI-H226 lung) | growth (NCI-H322M lung) | growth (HOP-62 NSCLC) | growth (NCI-H460 lung) | growth (HOP-92 NSCLC) | growth (NCI-H522 lung) | growth (A549/ATCC NSCLC) | growth (786-0 renal) | growth (COLO 205 colon)
CC1=C(C(=O)Nc2nc(-c3ccc(Cl)cc3)cs2)[C@H](c2ccc(O)cc2)NC(=O)N1 | 101% | 87.8% | 88.3% | 99.1% | 104% | 100% | 90.5% | 95.1% | 97.8% | 110%
CN(C)CCCC1(c2ccc(F)cc2)OCc2cc(-c3ccc4cc[nH]c4c3)ccc21 (stereo not given) | 86.6% | 95.2% | 65% | 74.9% | -10.5% (active) | 45.9% | 61.5% | 49.1% | 78.1% | 9.88% (active)
N#C/C(=C\c1cn(Cc2ccccc2)c2ccccc12)C(=O)Nc1ncc(Cc2ccccc2Cl)s1 | -29.3% (active) | -33.6% (active) | 36.1% | 12.5% | -44.2% (active) | -6.07% (active) | 30.3% | 8.73% (active) | 6.01% (active) | -2.97% (active)
CC1(C)C(N)=Nc2cc(OCCCN3Cc4ccccc4C3)c(OCC3CC3)cc21 | 93.5% | 82.9% | 82.3% | 93.2% | 79.8% | 63.7% | 59.6% | 77.2% | 64% | -57.2% (active)
Nn1c(=O)c(=O)[nH]c2c(cnn2-c2ccccc2)c1=O | 108% | 94.2% | 108% | 86.2% | 117% | 106% | 96.2% | 101% | 103% | 121%
CCCCNC(=O)Oc1ccc(/C(=C(/C)Cc2ccc(OC)cc2)c2ccc(OCCN3CCCCC3)cc2)cc1 | 81.6% | 90.5% | 92% | 84.1% | 33.6% | 63.4% | 81.2% | 61% | 66.7% | 34.9%
Nc1ncnc2c1N=C(c1ccc3c(c1)OCO3)CC(c1cccc(Nc3ccnc4cc(C(F)(F)F)ccc34)c1)N2 (stereo not given) | 84.2% | 78.1% | 94.3% | 84.5% | 90.7% | 53.8% | 73.6% | 68.6% | 82.5% | 115%
CCOC(=O)c1c(C)nc2c(c1N)CC(=O)N2Cc1ccc(OC)cc1 | 33.7% | 17.4% | 41% | -7.19% (active) | 5.12% (active) | -4.45% (active) | -1.06% (active) | 25.8% | 6.69% (active) | 95.4%
O=C1Nc2ccccc2C1(c1c[nH]c2ccccc12)c1c[nH]c2ccccc12 | -13.5% (active) | 8.63% (active) | -15.6% (active) | 49.3% | 70.6% | -6.64% (active) | 21.6% | 58.7% | 83.7% | -27.7% (active)
Cc1c(Cl)cccc1C(=O)Nc1nc2c(s1)CN(C(=O)c1ccc(C(F)(F)F)cc1)CC2 | 33.7% | 50.9% | 45.2% | 41.8% | 0.935% (active) | 35.9% | 11.4% | 25.5% | 40.3% | 6.86% (active)
COc1ccc(Cn2cc(C(=O)N=Nc3c(O)[nH]c4c(C)cccc34)nn2)cc1 | 89.1% | 75.1% | 89.6% | 106% | 73.1% | 51.3% | 77.5% | 85.3% | 43.5% | 108%
CCOC(=O)c1cnc2c(N=Nc3ccc(OC)cc3)c(N)nn2c1N | 98.8% | 99.7% | 97.9% | 104% | 103% | 113% | 86.8% | 95% | 104% | 106%
CCNC(=O)Oc1ccc(/C(=C(/CC)Cc2ccccc2)c2ccc(OCCN3CCCC3)cc2)cc1 | 101% | 99.4% | 91% | 83.2% | 94.1% | 62.1% | 100% | 98.4% | 91.2% | 102%
N#Cc1c(-c2ccccc2)nc(SCc2nnc(-c3ccc(Cl)cc3)o2)[nH]c1=O | 105% | 97.2% | 104% | 63.7% | 105% | 78.8% | 71.2% | 78.2% | 89.2% | 89.3%
CC1=CC(c2ccco2)=C2C(N)=NNC2N1 (stereo not given) | 97.6% | 95.7% | 92.6% | 88.8% | 100% | 77.8% | 95.2% | 101% | 97.6% | 116%
COc1cnc2c(c1)C(=O)c1c-2n(CCCCl)c(=O)c2ccncc12 | 58% | 69.5% | 78.4% | 58.2% | 18.6% | 110% | 26.7% | 69.3% | 83.6% | 19.7%
C=C1C(=O)O[C@H]2[C@H]1CC/C(COC(=O)/C=C/C(=O)OC/C1=C/CC[C@@]3(C)O[C@H]3[C@H]3OC(=O)C(=C)[C@@H]3CC1)=C\CC[C@@]1(C)O[C@@H]21 | 94.1% | 80.6% | 101% | 96.6% | 100% | 19% | -32% (active) | 88.6% | 5.31% (active) | 11.3%
CCN(CC)c1ccc(CNc2cc(C)nc3ccccc23)cc1 | 26.9% | 56.2% | 80.3% | 77.1% | 58.2% | 49.6% | 53.5% | 72.7% | 79.1% | 1.94% (active)
CC1=C2[C@@H](CC1)[C@]1(C)O[C@@](C3CCCCC3)(C[C@H]1OC(=O)CO)[C@H]2OC(=O)/C=C/c1ccccc1 | 93.6% | 76.5% | 94.6% | 91% | 75.8% | 44.3% | 68% | 63.1% | 55.9% | 93.8%
Cc1ccc(C2CC(c3nc(-c4ccc(Cl)cc4)oc3C)=NN2C(=O)c2ccncc2)cc1 (stereo not given) | 85.8% | 88.3% | 93.3% | 99.3% | 92.7% | 80% | 80.8% | 84.4% | 79.5% | 107%
CN(C)c1ccc(-c2nc(-c3ccccc3)c(-c3ccccc3)[nH]2)cc1 | 92.2% | 106% | 85.9% | 100% | 88.9% | 52.2% | 77.4% | 99.5% | 94.6% | 129%
COC(=O)c1cc(Br)ccc1O | 110% | 101% | 105% | 103% | 109% | 86.6% | 94.8% | 99.9% | 96.7% | 112%
COc1ccc(CCN2C(=O)/C(=C/c3ccc(C4Oc5ccccc5C5CC(c6ccccc6)=NN54)cc3)SC2=S)cc1 (stereo not given) | 100% | 105% | 108% | 98.1% | 110% | 111% | 96% | 108% | 106% | 107%
CC(=O)ON1CCCC(P(=O)(OCCSC(=O)C(C)(C)C)OCCSC(=O)C(C)(C)C)C1=O (stereo not given) | 45.9% | 33.6% | 46.1% | 32% | 16.1% | 29.4% | 28.9% | 33.5% | 19.1% | 27.5%
COC1=C(C)C(=O)N2[C@@H]1[C@H](c1ccccc1)OC21C=CC(=O)C=C1 | 3.23% (active) | -25.9% (active) | 81.8% | 28.7% | 89.4% | -11.7% (active) | -69.3% (active) | 82.3% | -48.9% (active) | -34.6% (active)
CC(=O)Oc1ccc(OC(C)=O)c2ccccc12 | 95.6% | 74.9% | 106% | 90.2% | 107% | -88.6% (active) | 61.6% | 98.7% | 107% | 112%
